Source: PubChem BioAssay (National Center for Advancing Translational Sciences (NCATS))
JMJD2A Tudor inh – qHTS Assay for Inhibitors of JMJD2A-Tudor Domain. AlphaScreen JMJD2A-Tudor / H3K4me3 peptide binding. Lysine-specific demethylase 4A (Homo sapiens), O75164. 4.4% of 390,000 active. Potency, µM (doses to about 114 µM), for the others: at the top dose activity change, negative = inhibition, most hits filed as inhibitors. AID 504339, 2011; also: % is scaled to controls: 0 for no effect and ±100 for the full control effect; nearly all actives have a fitted effect of over 50% in size
G9a inh – qHTS Assay for Inhibitors of Histone Lysine Methyltransferase G9a | G9a H3K9 monomethylation, AlphaScreen, 2 h | Potency, µM (doses to about 102 µM), for inactives: at the top dose activity, negative = inhibition, most hits filed as inhibitors | 8.8% of 350,000 active | Histone-lysine N-methyltransferase EHMT2 (Homo sapiens), Q96KQ7 | AID 504332, 2011; also: % is scaled to controls: 0 for no effect and ±100 for the full control effect; nearly all actives have a fitted effect of over 75% in size
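Enzyme 20 nM + cpd, 15 min RT; add b-H3K9 pep 500 nM / SAM 20 uM; 2 h RT; anti-H3K9me1 Ab 0.5 ug/mL + SA donor / anti-rabbit acceptor beads 20 ug/mL each, 10 min; AlphaScreen read.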
Sfp inh – qHTS Assay for Inhibitors of Bacillus subtilis Sfp phosphopantetheinyl transferase (PPTase); Potency, µM, inactives show largest response in the series, negative = inhibition, actives largely listed as inhibitors; Biochemical Sfp PPTase activity, qHTS; 3.5% of 310,000 active; 4'-phosphopantetheinyl transferase ffp (Bacillus subtilis), Q9F4F7;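 also: the enzyme is Sfp with the accession as filed and its product quenches rhodamine fluorescence; 0% = enzyme reaction without inhibitor and -100% = no enzyme wells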
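Step 1, compound plus 15 nM Sfp-PPTase, 15 min, room temperature. Step 2, add rhodamine-CoA (5 uM) and BHQ-2-YbbR (12.5 uM). Step 3, read 525/598 nm fluorescence at 0 and 30 min.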
HP1b chromo inh – HTS for Inhibitors of HP1-beta Chromodomain Interactions with Methylated Histone Tails; AlphaScreen HP1-beta / biotin-H3K9me3 peptide binding; Potency, µM (highest dose often 114 µM), inactives show at the top dose activity change, negative = inhibition, usual class: inhibitors; 0.56% of 390,000 active; AID 540317, 2011; also: nearly all actives have a fitted effect of over 70% in size
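HP1-beta protein (50 nM final) preincubated 30 min at room temperature with biotinylated H3(1-18)K9me3 peptide (50 nM) in PBS pH 7.4, 0.01% Tween-20, then compound added for 30 min. AlphaScreen streptavidin donor/nickel chelate acceptor beads (10 ug/mL final), 30 min dark, luminescence read.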
BAZ2B inh – qHTS Assay for Inhibitors of BAZ2B. Bromodomain adjacent to zinc finger domain protein 2B (Homo sapiens), Q9UIF8. AlphaScreen BAZ2B-H3K14Ac peptide displacement. Potency, µM (highest dose often 114 µM), for the others: at the top dose activity change, negative = inhibition, most hits filed as inhibitors. 4.4% of 360,000 active. AID 504333, 2011; also: % is scaled to controls: 0 for no effect and ±100 for the full control effect; nearly all actives have a fitted effect of over 60% in size
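AlphaScreen luminescence quantifies BAZ2B engagement of H3K14Ac peptide; the protein and biotinylated peptide are both at 50 nM final, buffer PBS pH 7.4 with 0.01% Tween-20, all steps at room temperature.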
Numbers without * were called inactive; ? = inconclusive; · = not tested or not shown; [ ] = another dose, or the depositor's remark. Only some compounds are listed: those with a hit (about 12% of all), similar ones and a draw of the others. Calls follow the shape of the dose curve; as a rule, active = well fitted curve in the direction sought with a large enough effect; inconclusive = small, poorly fitted or top-dose-only effect, or another doubt; inactive = no such curve, though single readings can be large; an effect the other way counts as inactive or inconclusive. Potency is read from the fitted curve at half-maximal effect.

SMILES	JMJD2A Tudor inh	G9a inh	Sfp inh	HP1b chromo inh	BAZ2B inh
Cc1ccc(N2CCN(S(=O)(=O)N(C)C)CC2)c(C)c1	2.8%	-30.4%	2.8%	52.3%	3.3%
C#CCn1c(=NC(=O)CN2C(=O)CCC2=O)sc2cccc(OC)c21	2.6%	2.3%	25.1%	37.7%	0.4%
CCCn1c(=O)sc2cc(NC(=O)c3ccccc3Cl)ccc21	-4.8%	9.6%[59 µM]	·	19.4%	-0.1%
CC1=C(C(=O)Nc2ccccn2)C(c2ccc(F)cc2)n2ncnc2N1 (stereo not drawn)	-16.3%	-44.8%	1.8%	10.7%	-2.7%
CN(C)S(=O)(=O)c1cccc(-c2nn(-c3ccccc3)cc2/C=C2\SC(=S)NC2=O)c1	39.8µM*	39.8µM*	?	?	31.6µM*
COc1cc(C)ccc1OCCOCCN(C)Cc1ccccc1	3.16µM*	?	-17.2%	?	?
CC(OC(=O)c1ccc(-n2cnnn2)cc1)C(=O)N(C)c1ccccc1 (stereo not drawn)	-13.8%	-4.5%	·	-3.9%	11.6%
O=C(N/N=C/c1ccccc1Br)c1cccc(S(=O)(=O)N2CCOCC2)c1	-20.1%	-13.7%[12.7 µM]	·	36.0%	4.2%
CCOC(=O)c1c(N)sc(C(=O)OC)c1C	-14.5%	·	56.2µM*	-12.2%	-34.5%
CN(Cc1ccccc1)C(=O)c1ccccc1NC(=O)c1ccccc1	-10.1%	-7.2%[2.33 µM]	25.0%	14.6%	11.1%
O=C(CCN1C(=O)/C(=C/c2ccco2)SC1=S)Nc1ccc(C(=O)O)c(O)c1	50.1µM*	22.4µM*	56.2µM*	50.1µM*	44.7µM*
O=S(=O)(Nc1ccc2c(c1)nc1n2CCN(Cc2ccccc2)C1)c1ccc(F)cc1	89.1µM*	?	15.8%	48.0%	-31.6%
C=CCc1ccccc1OCC(O)CN1CCN(CCN2C(=O)c3cccc4cccc(c34)C2=O)CC1 (stereo not drawn)	?	39.8µM*	5.62µM*	?	?
COCCCn1c(=S)[nH]c2sc3c(c2c1=O)CCCC3	?	8.91µM*	-23.7%	1.8%	-3.5%
Cc1cc(C)c(NC(=O)c2ccccc2N(C)S(C)(=O)=O)c(C)c1	-21.9%	22.8%[59 µM]	7.0%	25.0%	1.2%
CCn1c(C)nc2cc(C(=O)N/N=C/c3ccc(O)c(O)c3O)ccc21	6.31µM*	2µM*	2.24µM*	8.91µM*	11.2µM*
COc1ccccc1N1C(=O)[C@@H]2[C@H](C1=O)[C@H](C(=O)c1ccc(OC(C)=O)cc1)N1N=CC=C[C@@H]21	-32.3%	5.01µM*	-16.7%	21.8%	-31.2%
Cc1cccc(C(=O)NNC(=O)CCC(=O)Nc2cccc(Cl)c2C)c1	-8.1%	0.3%[59 µM]	-1.2%	30.8%	-29.1%
CCCCn1c(N)c(N(CC(C)C)C(=O)C2CCN(S(=O)(=O)c3ccc(OCC)cc3)CC2)c(=O)[nH]c1=O	-12.4%	-32.2%	·	18.3%	-6.2%
CCOc1ccc(Cl)cc1/C=C1/C(=O)ON=C1C	-6.1%	?	50.1µM*	13.8%	?
Fc1ccc(F)c(CN2CCN(c3ncccn3)CC2)c1	-20.8%	-10.3%[59 µM]	5.3%	15.4%	-34.8%
CCOc1cc2c3c(c1)C(C)=CC(C)(C)N3C(=O)C2=O	-27.1%	?	14.3%	?	?
Cc1ccccc1/C=C/C(=O)c1ccc([N+](=O)[O-])o1	?	-8.5%[2.33 µM]	·	?	35.5µM*
Cc1ccccc1NC(=O)Cn1nnc(-c2ccc(N3CCOCC3)cc2)n1	-3.0%	-22.9%	7.5%	30.1%	-30.8%
Cc1ccc(-c2nn(-c3ccccc3)cc2/C=C(\C#N)c2cccc(C#N)c2)o1	-20.7%	?	-29.1%	8.3%	-27.2%
S=C(Nc1ccc2c(c1)OCCO2)Nc1ccc2c(c1)OCO2	-28.6%	50.1µM*	-12.8%	-1.3%	?
CN(C)c1ccc(CNCCC(Cc2ccccc2)c2ccco2)cc1 (stereo not drawn)	20µM*	22.4µM*	44.7µM*	?	22.4µM*
CCOC(=O)c1oc2ccccc2c1NC(=O)c1ccco1	3.9%	?	7.6%	25.7%	0.2%
